Values without a mark were called inactive. No rule for the calls is given here.

This assay deals with Pantothenate synthetase (Mycobacterium tuberculosis (strain ATCC 25618 / H37Rv)) (UniProt P9WIL5). Nature of the assay: Recombinant Mtb pantothenate synthetase (PanC) inhibitors, coupled enzyme, confirmatory (AID 375).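 Also: 0% = full reaction with vehicle and 100% = no enzyme background.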 The settings on record: coupled enzyme assay; at 10 µM, stronger effect = higher value.
Sequence of Pantothenate synthetase (Mycobacterium tuberculosis (strain ATCC 25618 / H37Rv)) (P9WIL5 whole entry, looked up): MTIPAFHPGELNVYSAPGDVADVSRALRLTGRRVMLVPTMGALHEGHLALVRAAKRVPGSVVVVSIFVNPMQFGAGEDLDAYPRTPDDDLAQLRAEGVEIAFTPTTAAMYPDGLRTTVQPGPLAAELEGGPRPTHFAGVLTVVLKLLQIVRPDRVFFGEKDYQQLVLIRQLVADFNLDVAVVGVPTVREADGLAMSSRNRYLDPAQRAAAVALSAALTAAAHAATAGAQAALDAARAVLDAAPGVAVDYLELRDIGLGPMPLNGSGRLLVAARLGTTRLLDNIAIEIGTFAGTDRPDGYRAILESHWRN
As for `Cc1cccc(CS(=O)(=O)Cc2ccc(C(=O)NCC3CCCO3)o2)c1` (stereo not given), the inhibition (usually the percentage by which the read-out fell short of the control) is 0%.
`C=CCOC(=O)C1=C(C)NC(=O)NC1c1cn(-c2ccccc2)nc1-c1cccs1` (stereo not given): the inhibition is 4%.
With `CCOC(=O)C1CCN(C(=O)CSc2n[nH]c(=O)[nH]c2=O)CC1`, the inhibition is 0%.
As for `CCN(CC)C(=O)c1sc(NC(=O)c2ccco2)c(C#N)c1C`, the figure is 15%; as for `COc1ccc(-c2noc(CN3CCC(Cc4ccccc4)CC3)n2)cc1`, 0%; as for `O=C(COC(=O)c1cnccn1)c1ccc(OC(=O)c2ccccc2)cc1`, 0%.
In the case of `O=C(Nc1ccc(Br)c2cccnc12)c1ccc(Cn2cc(Cl)cn2)o1`, the inhibition was 1%.
Consider `COc1ccccc1C(=O)N1CCNC(=O)C1CC(=O)Nc1ccc(Cl)cc1` (stereo not given), for which the inhibition is 0%.
On to `O=C(CSc1nnnn1C1CCCC1)NCc1ccc2c(c1)OCO2`, for which the inhibition was 0%.
Take `COc1ccc(N2CCN(C(c3ccccc3)c3sc4nc(C)nn4c3O)CC2)cc1` (stereo not given): the inhibition is 0%.
For `CC(=O)NC(Cc1ccc(C)cc1)C(=O)NC1CCN(C(=O)c2cnccn2)CC1` (stereo not given), the inhibition was 0%.
For `O=C(NCCCN1CCCC1=O)C1CCN(S(=O)(=O)N2CCOCC2)CC1`, the inhibition is 0%.
Regarding `CCCN(CCC)CCNC(=O)C(NS(=O)(=O)c1ccc2c(c1)CCC(=O)N2)c1ccccc1` (stereo not given), the inhibition is 0%.
With `O=c1cc(C(F)F)oc2c1ccc1ccccc12`, the inhibition was 0%.
Consider `Cc1cc(C)n2nc(S(=O)(=O)N(C)Cc3ccccc3)nc2n1`, for which the inhibition is 0%.
As for `O=C(C1CCN(c2nnnn2-c2ccccc2)CC1)N1CCN(c2ccccc2)CC1`, the figure is 0%.
As for `Cc1cc(C)cc(NC(=O)CCNS(=O)(=O)c2ccc3c(c2)oc(=O)n3C)c1`, the figure is 0%; as for `CC1(C)CC(=O)c2cc(OCC(=O)N3CCN(c4ccccc4F)CC3)ccc2O1`, 6%; as for `Cc1csc(NC(=O)c2cccs2)n1`, 0%.
As for `CC(=O)N1CCN(c2ccc(NC(=O)c3ccc(C(C)(C)C)cc3)cc2)CC1`, the figure is 0%.
As for `CC(NC(=O)c1ccc2c(c1)OCO2)C(c1cccs1)N1CCOCC1` (stereo not given), the inhibition was 9%.
`N#C/C(=C(/O)CN1CCOCC1)c1nc2ccccc2s1`: the inhibition is 0%.
In the case of `c1ccc2c(c1)sc1nnnn12`, the inhibition was 12%.
With `N#CC1=C(N)Oc2c(ccc3cccnc23)C1c1cccnc1` (stereo not given), the inhibition is 0%.
As to `CCN(CC)C(=O)CSc1nnc(-c2cc(OC)cc(OC)c2)o1`, the inhibition is 0%.
As for `CCOc1cccc(OCCCCn2ccnc2)c1`, the figure is 0%.
As for `Cn1c(-n2c(-c3ccco3)nc3ccccc3c2=O)nc2ccccc21`, the figure is 2%; as for `C=CCOc1nc2c(c(=O)n(C)c(=O)n2C)n1Cc1c(Cl)cccc1Cl`, 1%.
As to `Cc1ccc(OCc2nnc(SCC(=O)N3CCOCC3)n2C)cc1`, the inhibition is 0%.
As for `Nc1nnc(SCC(=O)N2CCc3ccccc32)n1-c1ccccc1`, the figure is 1%; as for `COc1ccc(C(=O)N2CCN(C(=O)c3ccco3)CC2)cc1OC`, 4%.
As for `COc1ccccc1C(=O)N1CCN(CCc2ccccc2)CC1`, the figure is 6%; as for `COc1ccc(-c2n[nH]c(C)c2-c2ccc(Cl)cc2)c(O)c1OC`, 0%.
Regarding `CC(=O)NCCOc1cccc(OCCNC(C)=O)c1`, the inhibition is 2%.
As for `COCCn1c(C)cc(C(=O)COC(=O)c2ccc(N3CCCC3=O)cc2)c1C`, the inhibition is 2%.
`Cc1nc2ccccn2c1C(=O)NCCCN1CCOCC1`: the inhibition was 10%.
Turning to `CC1C(O)=C(c2nc3ccccc3[nH]2)C(=N)N1c1ccccc1` (stereo not given), the inhibition was 9%.
As for `COCc1nnc(NC(=O)c2ccc(S(=O)(=O)N(C)c3ccccc3)cc2)o1`, the figure is 0%; as for `O=C(O)CSc1ccc2ccccc2n1`, 5%.
Regarding `Cn1c(=O)c2c3c(sc2n2c(SCc4ccccc4)nnc12)CCCC3`, the inhibition was 0%.

For the origin of these results see PubChem BioAssay.
